Screening data as filed in PubChem.
NOMO-1 viab – STK33 inhibitor candidate reducing NOMO-1 cell viability. NOMO-1 AML viability, CellTiter-Glo luminescence, 72 h. inhibition, % (no concentration beside the values). 37,000 compounds, 7.5% hits; in the data active means inhibition above about 80%; inconclusive means no clear call, values can overlap the other calls
MITF inhib – blocks MITF activity | inhibition, % (test concentration not listed) | TRPM1 promoter luciferase, luminescence, 24 h | 37,000 compounds, 0.28% hits; in the data active means inhibition above about 85%; inconclusive means no clear call, values can overlap the other calls; inactive means below about 68%;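 further: human melanocyte line stably carrying TRPM1 promoter luciferase reporter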
YB-1 expr inh – YB-1 expression inhibition; delta delta Cp (YB-1 minus CDIP) (concentration not given with the values); AID 434959; 30,000 compounds, 0.37% hits; U2OS, qRT-PCR YB-1 vs CDIP delta delta Cp, 16 h; stronger effect = higher value; zero = DMSO, each unit about twofold;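 active means delta delta Cp rounded down to an integer at or above 3, about 3 SD of DMSO wells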;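 further: higher means less YB-1 transcript or more CDIP transcript relative to DMSO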
PD-1 reverse act – reversal of PD-1 mediated T-cell inhibition. primary human CD4 T cells, PD-L1 beads, CellTiter-Glo 96 h. activation, % (test concentration not listed). 29,000 tested, under 10 active. AID 2316; call rule not given here;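 further: 0% = median vehicle wells and 100% = positive control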
U2OS ROS induce – inducers of reactive oxygen species in cancer cells. U2OS ROS induction, H2DCF-DA fluorescence. ROS induction (% of piperlongumine), % at 10 µM. 46,000 compounds, 2% hits. AID 624156; in the data active means ROS induction above about 79%, passing the limit was not always enough; inconclusive means no clear call, values can overlap the other calls;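 further: 0% = DMSO vehicle median and 100% = reference compound median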
* hit, by the source's call; ? = inconclusive; . = no result given. Many of the other results were omitted from the sample, so hits are more common in it than they were.

SMILES	NOMO-1 viab	MITF inhib	YB-1 expr inh	PD-1 reverse act	U2OS ROS induce
CC1(C)CCc2cc(-c3ccn(S(=O)(=O)c4ccc(Cl)cc4)n3)ccc2O1	68	14	-0.34	-1	96*
CC1=CC(C)(C)Nc2ccc(OC(=O)CN3C(=O)c4cccc([N+](=O)[O-])c4C3=O)cc21	115*	33	.	-13	32
NCCCN(Cc1ccco1)C1CCCC1	106*	-10	.	-4	8
Cc1ccc(N(Cc2ccc(C(=O)Nc3cc([N+](=O)[O-])ccc3C)cc2)S(C)(=O)=O)cc1C	4	16	.	-4	16
COc1ccc(S(=O)(=O)Nc2ccc3c(c2)CC(=O)N([C@@H](C)CO)C[C@H](C)[C@H](CN(C)Cc2ccc(C(=O)Nc4ccccc4N)cc2)O3)cc1	140*	0	-0.94	-1	-1
CC1CCc2cc(F)ccc2N1C(=O)Nc1ccc(F)cc1 (configuration not stated)	.	.	.	.	-2
Cn1c(=O)c2c(nc(N3CCOCC3)n2CCCN)n(C)c1=O	-9	-37	.	.	.
COC(=O)C(CC#Cc1ccc2c(c1)[C@]1(C(=O)N2)[C@H](C(N)=O)[C@H]2C(=O)O[C@H](c3ccccc3)[C@H](c3ccccc3)N2[C@@H]1c1ccc(OCCO)cc1)C(=O)OC	.	.	0.17	.	30
O=C(NO)c1cccc(C(=O)N/N=C/c2cc(F)ccc2O)c1	.	.	-0.2	.	-10
C[C@@H]1CN([C@@H](C)CO)C(=O)Cc2cc(NC(=O)Nc3ccc(F)cc3)ccc2O[C@@H]1CN(C)Cc1ccc(C(=O)Nc2ccccc2N)cc1	113*	10	0.021	1	?
Cc1cc(C(=O)Nc2cccc3c2O[C@H](CN(C)Cc2ccc(-c4ccccc4)cc2)[C@@H](C)CN([C@H](C)CO)C3=O)n(C)n1	89*	50	-0.18	-1	196*
N#CC(C(=O)c1cccc(C(F)(F)F)c1)=C1SCCCCS1	57	-38	-0.59	0	-4
COc1ccc(CN(C)C[C@@H]2Oc3ccc(NC(=O)NC4CCCCC4)cc3CC(=O)N([C@H](C)CO)C[C@H]2C)cc1	18	7	6.7*	.	0
CC(C)NC(=O)Nc1ccc2c(c1)CC(=O)N([C@@H](C)CO)C[C@H](C)[C@@H](CN(C)Cc1ccc(C(=O)Nc3ccccc3N)cc1)O2	24	-27	0.1	-1	-3
C[C@H](CO)N1C[C@H](C)[C@H](CN(C)Cc2ccc3c(c2)OCO3)Oc2ccc(NC(=O)Nc3ccccc3)cc2C1=O	94*	-12	0.49	0	-3
COC(=O)C[C@H]1C(C)(C)C2(Cl)O[C@@]34CC2C(=O)[C@]1(C)C3CC[C@]1(C)C4=CC(=O)O[C@H]1c1ccoc1 (some centres not stated)	101*	8	0.3	.	-2
C[C@@H]1CN([C@@H](C)CO)C(=O)c2cc(NC(=O)Nc3ccc(C(F)(F)F)cc3)ccc2O[C@@H]1CN(C)Cc1ccccc1	119*	30	-0.29	-2	17
C=C(CO)C(=O)O[C@H]1C[C@@]2(C)OC(=O)/C(=C/C)[C@@]23CC[C@@](C)(O)CC(=O)[C@@]1(C(=C)C(=O)OC)O3	.	.	-0.14	.	25
Cc1nn(C)c(C)c1CNC(=O)c1ccc(N2CCOCC2)nc1	.	.	.	.	-3
O=c1cc(-c2ccc(O[C@@H]3O[C@H](CO)[C@@H](O)[C@H](O)[C@H]3O)cc2)oc2cc(O)cc(O)c12	15	-21	0.28	1	0
C[C@H](CO)N1C[C@H](C)[C@H](CN(C)S(=O)(=O)c2ccc(Cl)cc2)Oc2ccc(NC(=O)Cn3cnnn3)cc2CC1=O	42	-5	0.051	1	126*
COc1ccc(NC(=O)Nc2ccc3c(c2)C(=O)OC3)cc1	.	.	.	.	1
Cc1noc(C)c1NC(=O)Nc1ccc2c(c1)CC(=O)N([C@@H](C)CO)C[C@@H](C)[C@@H](CN(C)S(=O)(=O)c1c(C)noc1C)O2	26	-6	-0.14	1	85*
Cc1nc(SCC(=O)O)c2c3c(sc2n1)CCCC3	-6	-1	-0.31	0	40
CC1CCCCC1NS(=O)(=O)c1ccc(S(=O)(=O)N2CCN(c3ncccn3)CC2)cc1 (configuration not stated)	.	.	.	.	24
SMILES	NOMO-1 viab	MITF inhib	YB-1 expr inh	PD-1 reverse act	U2OS ROS induce
Cc1ccc(S(=O)(=O)N(C)C[C@@H]2Oc3ccc(NC(=O)NC4CCCCC4)cc3CC(=O)N([C@@H](C)CO)C[C@@H]2C)cc1	116*	43	-0.18	0	-5
CS(=NC(=O)Nc1ccc(Cl)cc1)c1sc(Cl)c2c1C(=O)CCC2 (configuration not stated)	116*	3	-0.17	-2	18
C[C@H](CO)N1C[C@H](C)[C@H](CN(C)S(C)(=O)=O)Oc2c(NC(=O)c3cnccn3)cccc2C1=O	1	-10	4.7*	1	-8
COc1ccc(NC(=O)Nc2cccc3c2O[C@@H](CN(C)Cc2ccc(C(F)(F)F)cc2)[C@H](C)CN([C@H](C)CO)C3=O)cc1	84*	11	0.49	-3	23
CN(C)CCCn1cc(C2=C(c3c[nH]c4ccccc34)C(=O)NC2=O)c2ccccc21	?	-13	0.61	.	81*
Cc1cc(C)c(C#N)c(Sc2ncnc3c2nnn3Cc2ccccc2)n1	116*	71	-0.54	-7	74
C[C@@H]1CN([C@@H](C)CO)C(=O)c2cc(NC(=O)Nc3ccc(F)cc3)ccc2O[C@H]1CN(C)Cc1ccccc1	17	1	0.033	2	-12
Cc1ccc(S(=O)(=O)N(C)C[C@@H]2Oc3ccc(NC(=O)Nc4ccc(C(F)(F)F)cc4)cc3CC(=O)N([C@H](C)CO)C[C@H]2C)cc1	66	45	-0.36	2	13
COc1cc2c(cc1OC)CN(S(=O)(=O)c1ccc3c(c1)CCC(C)(C)O3)CC2	.	.	.	.	-2
Cc1cc(N(CC(=O)Nc2ccc(Cl)cc2C)S(C)(=O)=O)ccc1Br	87*	-3	.	1	1
C[C@@H]1O[C@@H](O[C@H]2[C@@H]3C=CO[C@@H](O[C@@H]4O[C@H](CO)[C@@H](O)[C@H](O)[C@H]4O)[C@@H]3[C@@]3(CO)O[C@@H]23)[C@H](O)[C@H](OC(=O)/C=C/c2ccc(O)cc2)[C@H]1O	.	.	0.37	.	88*
Cc1ccc(-c2ccc(OCC(=O)NC3CCCC3)cc2)cc1	.	.	.	.	2
C[C@H](CO)N1C[C@H](C)[C@H](CN(C)Cc2ccc(C(F)(F)F)cc2)Oc2ccc(NS(C)(=O)=O)cc2CC1=O	19	-7	-0.23	-2	-3
C=C1C(=O)O[C@H]2C1CCC(C)=C1C(=O)C=C(C)[C@@H]12 (some centres not stated)	115*	0	0.12	1	72
CCN(CC)CCNc1ncnc2scc(-c3ccc(F)cc3)c12	39	-5	.	.	.
